DT40 TDP1 CPT – qHTS for Inhibitors of human tyrosyl-DNA phosphodiesterase 1 (TDP1): qHTS in cells in presence of CPT; chicken DT40 Tdp1-/-;hTDP1 cells + 20 nM CPT, ATP luminescence, 48 h; Potency, µM (top dose mostly 46.2 µM), inactives show top-dose activity change, negative = growth inhibition, hits mostly inhibitors; actives 12% (n = 420,000); AID 686979, 2013; also: potency is read from the fitted curve at half-maximal effect; % is scaled to controls: 0 for no effect and ±100 for the full control effect; nearly all actives have a fitted effect of over 55% in size
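Cell growth measured by CellTiter-Glo luminescence after a minimum 48 h, 37 C compound exposure with 20 nM CPT in Tdp1-knockout DT40 cells stably expressing hTDP1, seeded 400/well; qHTS titration format.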
DT40 TDP1 no CPT – qHTS for Inhibitors of human tyrosyl-DNA phosphodiesterase 1 (TDP1): qHTS in cells in absence of CPT | actives 15% (n = 420,000) | Potency, µM (titrated, usually from 46.2 µM), for the others: top-dose activity change, negative = growth inhibition, actives largely listed as inhibitors | AID 686978, 2013 | DT40 Tdp1-/- hTDP1 cells, no CPT, ATP luminescence, 48 h; also: potency is read from the fitted curve at half-maximal effect; % is scaled to controls: 0 for no effect and ±100 for the full control effect; nearly all actives have a fitted effect of over 55% in size
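DT40 Tdp1-/-;hTDP1 cells, no CPT (DMSO vehicle only), 400 cells/well; compounds pin-transferred; ≥48 hr, 37 °C; CellTiter-Glo 30 min RT dark, luminescence read.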
TGFb SMAD3 inh – qHTS for Inhibitors of TGF-b | HepG2 CAGA-GFP TGF-b/SMAD3 reporter, GFP fluorescence, 18 h; TGF-beta stimulated, 500 pg/mL final | Potency, µM (top dose mostly 46.1 µM), without a hit: at the top dose activity, negative = inhibition, most hits filed as inhibitors | actives 1.2% (n = 410,000) | AID 588855, 2011; also: potency is read from the fitted curve at half-maximal effect; % is scaled to controls: 0 for no effect and ±100 for the full control effect; nearly all actives have a fitted effect of over 65% in size
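Read-out: total well GFP (ex488/em500-530) summed from mean per-cell fluorescence. Cells: HEPG2 CAGA-GFP, 1% FBS DMEM, 18 h at 37 degrees C with 500 pg/mL final TGF-beta. Unstimulated wells served as the full-inhibition control; stimulated DMSO wells = 0%.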
TDP1 block – qHTS Assay for Inhibitors of Tyrosyl-DNA Phosphodiesterase (TDP1) | Tyrosyl-DNA phosphodiesterase 1 (Homo sapiens), Q9NUW8 | recombinant TDP1, AlphaScreen DNA substrate cleavage | Potency, µM (series often up to 130 µM), for inactives: at the top dose activity change, negative = inhibition, most hits filed as inhibitors | actives 0.28% (n = 350,000); also: potency is read from the fitted curve at half-maximal effect; % is scaled to controls: 0 for no effect and ±100 for the full control effect; nearly all actives have a fitted effect of over 40% in size
Target sequence (Q9NUW8 whole entry, looked up): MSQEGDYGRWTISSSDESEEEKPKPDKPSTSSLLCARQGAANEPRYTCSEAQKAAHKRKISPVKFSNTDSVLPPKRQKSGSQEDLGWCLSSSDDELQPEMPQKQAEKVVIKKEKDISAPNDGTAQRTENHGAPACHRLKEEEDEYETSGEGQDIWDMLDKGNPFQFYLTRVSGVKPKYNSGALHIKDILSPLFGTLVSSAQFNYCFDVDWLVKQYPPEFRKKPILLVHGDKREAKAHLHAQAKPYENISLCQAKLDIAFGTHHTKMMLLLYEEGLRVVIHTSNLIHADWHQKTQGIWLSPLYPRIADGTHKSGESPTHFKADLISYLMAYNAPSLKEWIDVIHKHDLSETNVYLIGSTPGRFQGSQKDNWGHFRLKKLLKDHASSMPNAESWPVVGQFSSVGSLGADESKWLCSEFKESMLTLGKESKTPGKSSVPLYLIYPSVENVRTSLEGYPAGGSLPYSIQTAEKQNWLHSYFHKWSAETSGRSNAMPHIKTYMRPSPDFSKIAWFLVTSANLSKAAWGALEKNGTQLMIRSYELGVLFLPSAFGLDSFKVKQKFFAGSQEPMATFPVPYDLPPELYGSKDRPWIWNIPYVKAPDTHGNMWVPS
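Signal: AlphaScreen proximity between streptavidin donor and anti-FITC acceptor beads on intact substrate. Reaction: Tdp1 1 nM, substrate 15 nM final, 5 min RT after 15 min compound preincubation.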
HepG2 tox – qHTS for Inhibitors of TGF-b: Cytotox Counterscreen | HepG2 CAGA-GFP viability, ATP luminescence, 18 h | Potency, µM (doses to about 46.1 µM), without a hit: at the highest dose activity change, negative = cytotoxicity, usual class: cytotoxic | actives 0.76% (n = 410,000); also: potency is read from the fitted curve at half-maximal effect
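CellTiter-Glo luminescence gave cytotoxicity after 18 hours at 37 degrees C. The cells were HepG2 CAGA-GFP in 1% FBS DMEM, stimulated with 500 pg/mL TGF-beta after compound addition. %Activity was normalised to no-cell wells (complete cell-killing) and DMSO (no toxicity), and curves were fitted and classified.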
IL-1B inflam inh – qHTS for Inhibitors of Inflammasome Signaling: IL-1-beta AlphaLISA Primary Screen; actives 4.7% (n = 360,000); activity change, % at 57.5 µM; THP-1 LPS/ATP IL-1B secretion, AlphaLISA, 16 h; hits give low values; in the data active = activity change below about -50%; inconclusive = mostly about -30% to -49%; also: % is scaled to controls: 0 for no effect and ±100 for the full control effect
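THP-1 cells pretreated 1 hr with compounds (up to 57.5 uM final), then stimulated with LPS (250 ng/mL final) plus ATP (1.25 mM final); secreted IL-1B measured by AlphaLISA after 16 hr, decreased signal indicating inhibition.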
Numbers without * were called inactive; ? = inconclusive; · = not tested or not shown; [ ] = another dose, or the depositor's remark. A selection: hits, their analogues and other compounds. The true share with any hit is near 18%. Unless noted, calls follow the shape of the dose curve; as a rule, active = well fitted curve in the direction sought with a large enough effect; inconclusive = small, poorly fitted or top-dose-only effect, or another doubt; inactive = no such curve, though single readings can be large; an effect the other way counts as inactive or inconclusive.

SMILES	DT40 TDP1 CPT	DT40 TDP1 no CPT	TGFb SMAD3 inh	TDP1 block	HepG2 tox	IL-1B inflam inh
Cc1ccc(Cn2c(C(=O)O)c(CNC3CCCCC3)c3ccc(C)cc32)cc1	?	-14.6%	0.3%	7.7%	2.3%	·
O=C(COC(=O)c1cccnc1Cl)NCCc1ccc(F)cc1	-0.5%	4.4%	1.8%	-0.9%	-0.7%	3.3
CCN(CC)CCN(C(=O)c1ccc(C(=O)OC)cc1)c1nc2ccc(Cl)cc2s1	?	?	-43.9%	8.7%	-27.4%	·
Cc1cccc(NC(=O)N2CCC(NC(=O)c3ccccc3C)CC2)c1	?	-5.4%	-0.8%	2.0%	-8.2%	-3.4
COc1cccc(C2c3[nH]c4ccccc4c3CCN2Cc2cnn(C)c2)c1 (configuration not stated)	-11.8%	-22.4%	-11.1%	·	-24.2%	-13.3
O=C(N1CCCCC1)N1CCN(S(=O)(=O)c2ccc(Cl)cc2)CC1	-10.0%	-19.7%	0.0%	-2.8%	0.0%	-1.0
CCOC(=O)N1CCC2(CC1)C(C(=O)C13CC4CC(CC(C4)C1)C3)C2(C#N)C#N (configuration not stated)	?	?	-4.9%	-4.2%	-4.6%	-54.2*
COc1cc(OC)cc(-c2cc3ccc(OC)cc3cn2)c1	16.4µM*	13µM*	?	-5.4%	-86.0%	-3.6
O=C(NCCc1nc2ccccc2[nH]1)/C(=C/c1ccc2c(c1)OCO2)NC(=O)c1ccc(Cl)cc1Cl	?	?	?	5.5%	-29.1%	-99.0*
Cc1cccc(Nc2c([N+](=O)[O-])c(=O)n(C)c3ccccc23)c1	?	?	2.9%	7.0%	-2.7%	22.4
Oc1ccc(N=Nc2ccc3c(c2)OCCO3)c2ncccc12	2.91µM*	2.06µM*	?	12.8%	10.2%	114.8
Cc1cccc(CCNC(=O)CN(c2ccc(C(C)C)cc2)S(=O)(=O)c2c(C)nn(C)c2C)c1	?	16.4µM*	-12.5%	11.5%	-23.5%	·
CC(=O)c1ccc(NC(=O)Cn2c(-n3nc(C)cc3C)nc(C)cc2=O)cc1	?	18.4µM*	-21.9%	-2.6%	-16.0%	·
CC[C@H]1OC(=O)[C@H](C)[C@@H](O[C@H]2C[C@@](C)(OC)[C@@H](O)[C@H](C)O2)[C@H](C)[C@@H](O[C@@H]2O[C@H](C)C[C@H](N(C)C)[C@H]2O)[C@](C)(OC)C[C@@H](C)C(=O)[C@H](C)[C@@H](O)[C@]1(C)O	5.7%	-29.3%	-0.7%	-2.9%	5.2%	-12.0
Cc1ccc(N(CC(=O)NCCc2ccc(Cl)cc2)S(=O)(=O)c2c(C)noc2C)cc1	23.1µM*	14.6µM*	?	0.8%	-8.8%	-2.3
CC(C)(C)c1ccc(OCC(=O)NCc2ccco2)c(Br)c1	-92.4%	23.1µM*	?	3.3%	-68.8%	-26.7
C/C(=N\NC(=O)C(O)(c1ccccc1)c1ccccc1)c1ccc(NC(=O)CCCC(=O)O)cc1	-5.4%	26.3%	0.0%	3.2%[56.1 µM]	4.3%	25.2
CC1(C)CC(=O)C2=C(C1)C(c1cn(-c3ccccc3)nc1-c1ccccc1)C(C#N)=C(N)O2 (configuration not stated)	?	?	-30.9%	8.1%	1.1%	-56.3*
Cc1cc(C)c(C(=O)/C=C/c2ccc(C(C)C)cc2)c(=O)[nH]1	23.1µM*	16.4µM*	?	5.9%	-61.9%	-117.0*
CCC(O)(CC)C(=O)NN(C(=O)CCl)c1ccccc1	13µM*	14.6µM*	?	5.5%	-24.9%	-81.6*
O=C(NCc1ccc2c(c1)OCO2)C1(S(=O)(=O)c2ccccc2)CC1	-9.1%	-10.8%	-8.1%	5.0%	-2.0%	15.4
CCCOC(=O)c1[nH]c2c(c1C)C(=O)CC(c1ccc(OC)c(OC)c1)C2 (configuration not stated)	?	-20.3%	-1.0%	0.0%	2.1%	15.8
CCC(C(=O)NC1CCCC1)n1c2ccccc2c2nc(=O)cc(C)n21 (configuration not stated)	-9.1%	-19.7%	-0.4%	·	6.9%	17.4
CCn1ccc2cc(S(=O)(=O)N3CCCN(C(=O)Nc4ccc(C)cc4)CC3)ccc21	·	·	-11.8%	0.6%	-15.1%	·
CCOc1cc(/C=C2/C(=O)ON=C2C)ccc1O	-16.7%	5.1%	2.9%	·	-4.3%	-9.9
SMILES	DT40 TDP1 CPT	DT40 TDP1 no CPT	TGFb SMAD3 inh	TDP1 block	HepG2 tox	IL-1B inflam inh
CCN(CC)CCn1c2ccccc2c2cnc(N=CN(C)C)c(C#N)c21	16.4µM*	16.4µM*	-9.4%	-8.2%	6.2%	·
CCN(C(=O)COC(=O)/C=C/c1cccc([N+](=O)[O-])c1)c1c(N)n(Cc2ccccc2)c(=O)[nH]c1=O	?	?	29.8%	-4.0%	5.3%	-17.5
CCc1nc2sc(C(C)=O)c(N)c2c2c1CCCC2	?	14.6µM*	-6.7%	2.8%	-21.6%	-2.3
COc1ccc(/C=C/c2nnc(NC(=O)CSc3ccc(Cl)cc3)s2)cc1	6.51µM*	16.4µM*	-28.8%	2.6%	8.0%	6.5
CC1CN(C(=O)CCC(=O)NCCCN2CCN(Cc3ccccc3)CC2)c2cc(Cl)ccc2O1 (configuration not stated)	20.6µM*	?	?	1.5%	-33.5%	-22.2
C[C@H]1C=C(C(=O)NCc2nc3ccccc3[nH]2)O[C@@H](OCc2ccc(CO)cc2)C1	-20.6%	-17.4%	-3.6%	3.5%	-43.8%	-15.1
CCCCCCCN1CCN=C1Nc1ccccc1	23.1µM*	25.9µM*	1.1%	-5.2%	-5.0%	?
CC(CCc1ccccc1)NC(=O)N1CCOCC1 (configuration not stated)	12.4%	2.4%	0.1%	5.5%	9.3%	2.1
Cc1cc(/C=N/NC(N)=S)c(C)n1-c1ccc(Cl)cc1	11.6µM*	18.4µM*	?	-3.2%	-60.9%	26.8
O=C(CSC1=Nc2ccccc2C2CC=NN12)Nc1ccc(F)cc1Cl (configuration not stated)	?	?	6.9%	0.0%	-9.8%	-1.9
